# Results filed as inconclusive are left out. Entries that show only a call come without a potency. A number with no mark means an inactive call. Calls of active or inactive are those of the source. Unless noted, calls come from the whole dose curve; as a rule, active = well fitted curve in the direction sought with a large enough effect in the repeat runs; inconclusive = weak or mixed curves; inactive = no such curve, though single readings can be large; an effect the other way counts as inactive or inconclusive.
# Assays:
# [1] = qHTS assay to identify small molecule agonists of the peroxisome proliferator-activated receptor delta (PPARd) signaling pathway - cell viability counter screen (AID 743211); note: nearly all actives have a fitted effect of over 55% in size; note: potency is the fitted concentration of half-maximal effect
# Summary of the method: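 Viability of GeneBLAzer PPARd UAS-bla HEK293H cells was assessed after 17 h compound incubation at 37C, using CellTiter-Glo reagent added after the reporter read and luminescence recorded 30 min later.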
# [2] = qHTS assay to identify small molecule agonists of the farnesoid-X-receptor (FXR) signaling pathway - cell viability counter screen (AID 743218); note: nearly all actives have a fitted effect of over 45% in size; note: potency is the fitted concentration of half-maximal effect
# Summary of the method: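 In GeneBLAzer FXR-UAS-bla HEK 293T cells, compounds act for 16 h at 37 C. Cell viability is then scored in the reporter wells by CellTiter-Glo, 30 min at RT, luminescence.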
# [3] = qHTS assay to identify small molecule antagonists of the farnesoid-X-receptor (FXR) signaling pathway - cell viability counter screen (AID 743221; active = well fitted cell-killing curve with a large enough effect in the repeat runs, not every such curve was filed as active; note: nearly all actives have a fitted effect of over 50% in size; note: potency is the fitted concentration of half-maximal effect)
# Summary of the method: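 Quantitative HTS of the Tox21 10K library run in parallel with the beta-lactamase reporter read. HEK 293T cells carrying a UAS-driven bla reporter got compound and 50 uM CDCA (final) for 16 h; ATP-based luminescence followed.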
# [4] = molecular target: Vitamin D3 receptor (Homo sapiens) (UniProt P11473); assay: qHTS assay to identify small molecule antagonists of the vitamin D receptor (VDR) signaling pathway (AID 743223; active = well fitted inhibition curve with a large enough effect in the signal ratio in the repeat runs, not every such curve was filed as active; the % refers to the signal ratio)
# Chain of Vitamin D3 receptor (Homo sapiens) (P11473 whole entry, looked up): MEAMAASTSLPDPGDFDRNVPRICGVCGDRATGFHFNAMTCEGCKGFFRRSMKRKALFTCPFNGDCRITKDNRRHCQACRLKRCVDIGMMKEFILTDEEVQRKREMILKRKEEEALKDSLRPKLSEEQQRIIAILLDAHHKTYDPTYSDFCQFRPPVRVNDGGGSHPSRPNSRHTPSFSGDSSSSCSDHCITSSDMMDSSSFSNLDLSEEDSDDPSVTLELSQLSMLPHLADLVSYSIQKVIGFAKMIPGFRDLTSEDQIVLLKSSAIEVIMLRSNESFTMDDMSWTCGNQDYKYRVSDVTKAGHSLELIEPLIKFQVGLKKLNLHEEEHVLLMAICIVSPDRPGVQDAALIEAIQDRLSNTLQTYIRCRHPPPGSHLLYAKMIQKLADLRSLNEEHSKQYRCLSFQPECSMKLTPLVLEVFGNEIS
# Summary of the method: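 Fluorescence from LiveBLAzer B/G FRET substrate, read after 2 h at room temperature, reflects beta-lactamase reporter activity in VDR-bla cells treated 16 h at 37C with compounds and agonist 1alpha,25-dihydroxyvitamin D3 (3 nM final).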
# [5] = qHTS assay to identify small molecule antagonists of the vitamin D receptor (VDR) signaling pathway - cell viability counter screen (AID 743225); note: nearly all actives have a fitted effect of over 50% in size; note: potency is the fitted concentration of half-maximal effect
# Summary of the method: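 Cells (VDR-UAS-bla HEK 293T) are plated, rested 4 h at 37C, dosed with compound and 3 nM final 1-alpha,25-dihydroxy vitamin D3, and incubated 16 h. Viability is taken from CellTiter-Glo luminescence in the reporter wells.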
# [6] = qHTS assay to identify small molecule antagonists of the retinoid-related orphan receptor gamma (ROR-gamma) signaling pathway - cell viability counter screen (AID 1159520); note: potency is the fitted concentration of half-maximal effect; nearly all actives have a fitted effect of over 50% in size
# Summary of the method: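 Tet-on ROR gamma CHO cells were given compounds for 2 hr, then doxycycline hyclate at 1 uM final, and incubated 16 hr at 37 C. Viability was measured as ATP content by CellTiter-Glo luminescence.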
# [7] = qHTS assay to identify small molecule agonists of the AP-1 signaling pathway - cell viability counter screen (AID 1159525; calls by dose curve; note: nearly all actives have a fitted effect of over 55% in size)
# Summary of the method: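 AP-1-bla ME-180 cells in Opti-MEM with 0.5% dialyzed FBS, compound exposure 5 h at 37 C in 15-point titration. Viability read in the same wells as ATP content by CellTiter-Glo luminescence, normalised to tetra-n-octylammonium bromide and DMSO controls.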
# [8] = qHTS assay to identify small molecule antagonists of the retinoid acid receptor (RAR) signaling pathway - cell viability counter screen (AID 1159551); note: nearly all actives have a fitted effect of over 35% in size; note: potency is the fitted concentration of half-maximal effect
# Summary of the method: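 Following overnight attachment, C3RL4 reporter cells received DMSO-dissolved compounds and then retinol (1 uM final). Six hours later at 37 C, ATP content was measured by CellTiter-Glo luminescence.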
# [9] = qHTS assay to identify small molecule antagonists of the retinoic acid receptor (RAR) signaling pathway (AID 1159552; note: nearly all actives have a fitted effect of over 50% in size; note: potency is the fitted concentration of half-maximal effect)
# Summary of the method: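 Quantitative HTS in C3RL4 RARE-luciferase reporter cells. Compounds were added with 1 uM (final) retinol; luminescence was read after 6 hr.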
# [10] = molecular target: Bile acid receptor (Homo sapiens) (UniProt Q96RI1); assay: qHTS assay to identify small molecule agonists of the farnesoid-X-receptor (FXR) signaling pathway (AID 743220; active = well fitted activation curve with a large enough effect in the signal ratio in the repeat runs, not every such curve was filed as active; the % refers to the signal ratio)
# Chain of Bile acid receptor (Homo sapiens) (Q96RI1 whole entry, looked up): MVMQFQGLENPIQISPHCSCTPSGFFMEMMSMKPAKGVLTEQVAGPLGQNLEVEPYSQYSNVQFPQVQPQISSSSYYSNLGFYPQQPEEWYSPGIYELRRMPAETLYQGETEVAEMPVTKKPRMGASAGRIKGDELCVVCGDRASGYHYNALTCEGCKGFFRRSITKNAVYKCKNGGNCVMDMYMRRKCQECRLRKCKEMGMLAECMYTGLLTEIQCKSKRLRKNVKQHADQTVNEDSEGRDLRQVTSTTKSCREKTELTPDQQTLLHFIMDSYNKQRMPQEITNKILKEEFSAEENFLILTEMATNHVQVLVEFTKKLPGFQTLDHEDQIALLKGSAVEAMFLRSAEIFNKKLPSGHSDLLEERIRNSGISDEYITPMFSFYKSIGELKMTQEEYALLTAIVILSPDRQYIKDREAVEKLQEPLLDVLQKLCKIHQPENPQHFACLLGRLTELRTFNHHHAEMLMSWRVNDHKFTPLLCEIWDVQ
# Summary of the method: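 Beta-lactamase reporter under UAS control in GeneBLAzer FXR HEK 293T cells (5000/well) measured with LiveBLAzer FRET substrate after 2 h at room temperature. Compound exposure lasted 16 h at 37C.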
# [11] = molecular target: Vitamin D3 receptor (Homo sapiens) (UniProt P11473); assay: qHTS assay to identify small molecule agonists of the vitamin D receptor (VDR) signaling pathway (AID 743222; calls by dose curve)
# Summary of the method: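 Agonist activity measured in VDR-bla reporter cells. Exposure 16 h, 37C, 5% CO2; detection by B/G FRET substrate, 2 h RT.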
# [12] = qHTS assay to identify small molecule agonists of the vitamin D receptor (VDR) signaling pathway - cell viability counter screen (AID 743224); note: nearly all actives have a fitted effect of over 50% in size; note: potency is the fitted concentration of half-maximal effect; for activity change, negative = cytotoxicity: series mostly up to about 63 µM
# Summary of the method: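 VDR-bla cell line, quantitative HTS format; 16 h compound incubation (37C, 5% CO2); ATP-based CellTiter-Glo luminescence measured in the reporter assay wells.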
# [13] = qHTS assay to identify small molecule agonists of the RXR signaling pathway - cell viability counter screen (AID 1159529); note: nearly all actives have a fitted effect of over 50% in size; note: potency is the fitted concentration of half-maximal effect; for activity change, negative = cytotoxicity: series mostly up to about 77 µM
# Summary of the method: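 Cell viability is measured by CellTiter-Glo luminescence, 30 min at room temperature, in wells already read for beta-lactamase. Engineered HEK 293T cells (RXR-alpha-UAS-bla) are dosed 16 hr at 37 C. Tetraoctyl ammonium bromide serves as positive control.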
# [14] = qHTS assay to identify small molecule agonists of the AP-1 signaling pathway (AID 1159526; calls by dose curve)
# [15] = molecular target: Peroxisome proliferator-activated receptor delta (Homo sapiens) (UniProt Q03181); assay: qHTS assay to identify small molecule agonists of the peroxisome proliferator-activated receptor delta (PPARd) signaling pathway (AID 743212; calls by dose curve)
# Chain of Peroxisome proliferator-activated receptor delta (Homo sapiens) (Q03181 whole entry, looked up): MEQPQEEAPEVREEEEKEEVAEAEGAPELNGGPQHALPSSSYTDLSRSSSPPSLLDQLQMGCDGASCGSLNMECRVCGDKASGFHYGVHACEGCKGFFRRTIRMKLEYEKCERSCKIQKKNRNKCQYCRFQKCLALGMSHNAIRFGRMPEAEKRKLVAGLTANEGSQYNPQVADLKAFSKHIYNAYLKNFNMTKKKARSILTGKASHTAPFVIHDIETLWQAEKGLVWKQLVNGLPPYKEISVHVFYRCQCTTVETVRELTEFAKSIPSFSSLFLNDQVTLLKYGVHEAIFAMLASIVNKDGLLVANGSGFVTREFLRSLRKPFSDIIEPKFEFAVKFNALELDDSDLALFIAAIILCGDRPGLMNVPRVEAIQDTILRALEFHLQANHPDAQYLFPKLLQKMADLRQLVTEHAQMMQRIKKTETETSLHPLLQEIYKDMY
# Summary of the method: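 GeneBLAzer UAS-bla HEK293H cells carrying a PPARδ construct were exposed to compounds at 37 °C. Beta-lactamase activity was read by FRET fluorescence after 2 h at room temperature with LiveBLAzer B/G substrate.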
# [16] = qHTS assay to identify small molecule antagonists of the peroxisome proliferator-activated receptor delta (PPARd) signaling pathway - cell viability counter screen (AID 743213); note: nearly all actives have a fitted effect of over 50% in size; note: potency is the fitted concentration of half-maximal effect
# Summary of the method: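 PPARd-bla HEK293H cells were treated with compounds plus agonist L165041 (300 nM final) for 17 h at 37 C. Viability was then read in the same wells by CellTiter-Glo luminescence after 30 min at room temperature.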
# [17] = molecular target: Peroxisome proliferator-activated receptor delta (Homo sapiens) (UniProt Q03181); assay: qHTS assay to identify small molecule antagonists of the peroxisome proliferator-activated receptor delta (PPARd) signaling pathway (AID 743215; active = well fitted inhibition curve with a large enough effect in the signal ratio in the repeat runs, not every such curve was filed as active; the % refers to the signal ratio;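 note: cells stimulated with agonist L165041 at 300 nM final during compound exposure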; note: potency is the fitted concentration of half-maximal effect)
# Summary of the method: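 Antagonist-mode beta-lactamase reporter screen: HEK293H cells with UAS-bla under PPARd control, stimulated by 300 nM L165041 (final) alongside test compound for 17 h at 37 C, then FRET fluorescence after 2 h substrate incubation.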
# [18] = molecular target: Nuclear receptor ROR-gamma (Homo sapiens) (UniProt P51449); assay: qHTS assay to identify small molecule antagonists of the retinoid-related orphan receptor gamma (ROR-gamma) signaling pathway (AID 1159521; note: nearly all actives have a fitted effect of over 50% in size; note: potency is the fitted concentration of half-maximal effect)
# Summary of the method: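 RORγ antagonism is scored from reduced reporter luminescence in Tet-on CHO cells. Induction used 1 uM final doxycycline hyclate for 16 h at 37 C, following a 2 h compound exposure.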
# [19] = molecular target: Retinoic acid receptor RXR-alpha (Homo sapiens) (UniProt P19793); assay: qHTS assay to identify small molecule agonists of the RXR signaling pathway (AID 1159527; calls by dose curve; note: nearly all actives have a fitted effect of over 35% in size)
# Chain of Retinoic acid receptor RXR-alpha (Homo sapiens) (P19793 whole entry, looked up): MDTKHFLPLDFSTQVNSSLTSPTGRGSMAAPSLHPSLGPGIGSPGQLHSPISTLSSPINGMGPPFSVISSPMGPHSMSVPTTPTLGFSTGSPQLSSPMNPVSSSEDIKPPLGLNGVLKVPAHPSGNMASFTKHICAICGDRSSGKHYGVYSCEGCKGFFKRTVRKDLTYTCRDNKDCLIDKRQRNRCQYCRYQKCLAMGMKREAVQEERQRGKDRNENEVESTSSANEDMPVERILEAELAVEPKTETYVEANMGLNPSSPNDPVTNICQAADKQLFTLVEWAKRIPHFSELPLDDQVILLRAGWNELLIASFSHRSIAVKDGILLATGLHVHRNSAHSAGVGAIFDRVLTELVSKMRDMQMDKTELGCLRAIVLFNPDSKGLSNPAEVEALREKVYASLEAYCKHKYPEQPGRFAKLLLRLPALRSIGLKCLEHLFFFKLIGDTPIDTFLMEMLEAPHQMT
# Summary of the method: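 qHTS of the Tox21 10K library in GeneBLAzer RXR-alpha HEK 293T cells carrying a beta-lactamase reporter […]; 16 hr treatment, 9-cis retinoic acid as agonist control, FRET read-out.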
# [20] = molecular target: Bile acid receptor (Homo sapiens) (UniProt Q96RI1); assay: qHTS assay to identify small molecule antagonists of the farnesoid-X-receptor (FXR) signaling pathway (AID 743217; active = well fitted inhibition curve with a large enough effect in the signal ratio in the repeat runs, not every such curve was filed as active; the % refers to the signal ratio; note: potency is the fitted concentration of half-maximal effect)
# Summary of the method: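 Beta-lactamase reporter under UAS control in HEK 293T cells; compound exposure 16 h at 37 °C in the presence of chenodeoxycholic acid (50 uM final); signal from B/G FRET substrate after 2 h at room temperature.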
compound,measurement,setting,value
O=C(CCCCCCCCc1cccnc1)N1CCC(C=C(c2ccccc2)c2ccccc2)CC1,Potency,[1],12.3 µM (active)
same,Potency,[2],24.5 µM (active)
same,Potency,[3],inactive
same,Potency,[4],inactive
same,Potency,[5],inactive
same,Potency,[6],68.6 µM (active)
same,Potency,[7],inactive
same,Potency,[8],inactive
same,Potency,[9],inactive
CCCCC/C=C\C=C\C(=O)OCC,outcome,[10],inactive
same,outcome,[11],inactive
same,Potency,[12],40.5 µM (active)
same,Potency,[5],inactive
same,Potency,[13],45.5 µM (active)
same,Potency,[8],inactive
O=S(=O)(c1ccc(OCc2ccccc2)cc1)c1ccccc1O,Potency,[7],inactive
same,Potency,[13],inactive
S=C1NC=NC2N=CNC12 (centres undefined),Potency,[2],11 µM (active)
same,outcome,[10],inactive
same,outcome,[11],inactive
same,Potency,[4],inactive
same,Potency,[12],3.09 µM (active)
same,Potency,[5],7.77 µM (active)
same,Potency,[7],inactive
same,Potency,[14],inactive
same,Potency,[13],6.92 µM (active)
CCC(C)(C)c1ccc(CC(C)CN2C[C@@H](C)O[C@@H](C)C2)cc1 (some centres undefined),Potency,[1],26.6 µM (active)
same,outcome,[15],inactive
same,Potency,[16],inactive
same,Potency,[17],inactive
same,Potency,[2],inactive
same,Potency,[3],inactive
same,outcome,[11],inactive
same,Potency,[4],inactive
same,Potency,[18],inactive
same,Potency,[13],12 µM (active)
same,Potency,[9],inactive
c1ccc2cc3c4ccccc4c4ccccc4c3cc2c1,Potency,[1],inactive
same,outcome,[15],inactive
same,Potency,[16],inactive
same,Potency,[17],inactive
same,Potency,[2],inactive
same,Potency,[3],inactive
same,outcome,[11],inactive
same,Potency,[4],inactive
same,Potency,[12],inactive
same,Potency,[5],inactive
same,Potency,[7],inactive
same,Potency,[19],inactive
same,Potency,[13],inactive
same,Potency,[8],inactive
same,Potency,[9],inactive
CCCCCCCC/C=C\CCCCCCCC(=O)N(CCO)CCO,Potency,[1],43.5 µM (active)
same,Potency,[16],inactive
same,Potency,[17],inactive
same,Potency,[20],inactive
same,Potency,[2],54.7 µM (active)
same,outcome,[11],inactive
same,Potency,[4],inactive
same,Potency,[12],43.5 µM (active)
same,Potency,[5],inactive
same,Potency,[18],30.5 µM (active)
same,Potency,[9],inactive
COc1cccc(-c2ccc(/C=C\CN3CCCCCC3)cc2Cl)c1,Potency,[1],48.7 µM (active)
same,Potency,[17],inactive
same,Potency,[20],inactive
same,outcome,[10],inactive
same,outcome,[11],inactive
same,Potency,[13],43.4 µM (active)
O[Si](c1ccccc1)(c1ccccc1)c1ccccc1,Potency,[18],24.3 µM (active)
same,Potency,[7],inactive
same,Potency,[14],inactive
same,Potency,[13],inactive
same,Potency,[8],inactive
CN[C@H]1CC[C@@H](c2ccc(Cl)c(Cl)c2)c2ccc(S(N)(=O)=O)cc21,Potency,[1],6.92 µM (active)
same,Potency,[16],12.3 µM (active)
same,Potency,[17],34.7 µM (active)
same,Potency,[20],49 µM (active)
same,Potency,[2],13.8 µM (active)
same,Potency,[3],24.5 µM (active)
same,outcome,[11],inactive
same,Potency,[12],17.4 µM (active)
same,Potency,[5],21.9 µM (active)
same,Potency,[7],inactive
same,Potency,[13],27.5 µM (active)
same,Potency,[8],inactive
CCCC(=O)c1cc(O)c(O)cc1O,Potency,[7],inactive
same,Potency,[13],inactive
CC(C)(C)c1ccc(OC2CCCCC2O)cc1 (centres undefined),Potency,[18],inactive
same,Potency,[9],inactive
COc1ccc(OC)c(N=Nc2c(O)ccc3ccccc23)c1,Potency,[6],30.6 µM (active)
same,Potency,[8],17.2 µM (active)
same,Potency,[9],inactive
CCCCCCCCCCCCCCCCCCNC(=O)OC1CCN(C(=O)OC[C@H](COC(=O)N(Cc2cccc[n+]2CC)C(=O)c2ccccc2OC)OC)CC1,Potency,[1],10.6 µM (active)
same,outcome,[15],inactive
same,Potency,[16],33.5 µM (active)
same,Potency,[2],26.6 µM (active)
same,Potency,[4],inactive
same,Potency,[12],26.6 µM (active)
same,Potency,[5],21.3 µM (active)
same,Potency,[18],29.8 µM (active)
same,Potency,[13],23.9 µM (active)
same,Potency,[9],26.6 µM (active)
c1ccc(C[P+](c2ccccc2)(c2ccccc2)c2ccccc2)cc1,Potency,[7],inactive
same,Potency,[14],inactive
O=C(O)C[C@H](O)C[C@H](O)/C=C/c1c(C2CC2)nc2ccccc2c1-c1ccc(F)cc1,"viability change, negative = cytotoxic",[7],2.51% [at 15.8 µM]
same,activation,[14],4.12% [at 15.8 µM]
same,activation,[19],-9.56% [at 15.8 µM]
same,"activity change, negative = cytotoxicity",[8],1.42% [at 19 µM]

# Source: PubChem BioAssay (Tox21)
